According to PubChem BioAssay AID588689 (Southern Research Specialized Biocontainment Screening …, 2011):
The campaign covered roughly 340,000 compounds. About 1,000 (0.29%) were called active. Cut-off read from the data, not from the text of the source: inconclusive = inhibition above about 29% without an active follow-up result; inactive = below that. A selection follows. Results with a measured potency or affinity are listed apart.

Biological target: Genome polyprotein (Dengue virus type 2 (strain 16681-PDK53)) (UniProt P29991)
Assay: Dengue-2 NS5 methyltransferase inhibitors, primary screen, biochemical, confirmation dose response (AID 588689)
Conditions: Dengue-2 NS5 methyltransferase capping enzyme assay, at 25 µM, stronger effect = higher value
[1] = measured here: pilot screen replicate inhibition

SMILES | inhibition | inhibition [1]
Cc1[nH][nH]c(=O)c1C(c1ccc(-c2cccc(C(=O)O)c2)o1)c1c(C)[nH][nH]c1=O | 21.1% (inactive) | 
Cc1[nH][nH]c(=O)c1C(c1ccc(-c2ccccc2C(=O)O)o1)c1c(C)[nH][nH]c1=O | 39% (inactive) | 
Cc1cc(S(=O)(=O)N2CCCOC2CNC(=O)C(=O)NCCc2ccco2)ccc1F (centres undefined) | 0.64% (inactive) | 
COc1ccccc1OCCNC(=O)C(CCSC)NS(=O)(=O)c1ccccc1F (centres undefined) | -7.2% (inactive) | 
CC(Oc1ccccc1)C(=O)NNS(=O)(=O)c1ccc([N+](=O)[O-])cc1 (centres undefined) | -1.92% (inactive) | 
COc1ccc(-n2c(SCC(=O)Nc3cc(C)on3)nc3ccc(O)cc3c2=O)cc1OC | -6.42% (inactive) | 
O=C1NC(=S)N/C1=C/c1cccc([N+](=O)[O-])c1 | 1.48% (inactive) | 
O=[N+]([O-])c1cccc(/C=N/N=C\c2ccccc2)c1 | -0.78% (inactive) | 
O=C(O)c1cc(NCc2c(F)cccc2Cl)ccc1N1CCOCC1 | -2.05% (inactive) | 
NS(=O)(=O)c1ccc(NCc2c(F)cccc2Cl)cc1 | 4.17% (inactive) | 
CN1CCC(=NNC(=O)c2ccco2)CC1 | 17.7% (inactive) | 
Cc1ccccc1C(=O)NC(=S)Nc1ccc2[nH]c(=O)[nH]c2c1 | -1.8% (inactive) | 
C[C@H](CO)N1C[C@H](C)[C@@H](CN(C)S(=O)(=O)c2ccc(F)cc2)Oc2ccc(NS(=O)(=O)c3ccccc3)cc2C1=O | 0.4% (inactive) | 
CCC(C)C1=CC(=Nc2c(C)n(C)n(-c3ccccc3)c2=O)C=C(C(C)CC)C1=O (centres undefined) | 4.41% (inactive) | 
Cc1c(N=c2scc(-c3ccccc3)n2C)c(=O)n(-c2ccccc2)n1C | -7.91% (inactive) | 
Cc1c(N=C2C(=O)Nc3ccccc32)c(=O)n(-c2ccccc2)n1C | 2.78% (inactive) | 
CC1=CC(=Nc2c(C)n(C)n(-c3ccccc3)c2=O)C=C(C)C1=O | 2.89% (inactive) | 
CCC1CCCCN1C(=O)COc1ccc(S(=O)(=O)N2CCOCC2)cc1Cl (centres undefined) | -7.51% (inactive) | 
CCOC(=O)c1c(-c2ccccc2)oc2ccc(OCC(=O)O)cc12 | -1.55% (inactive) | 
CC1CCCCC1NC(=O)c1nnc(Cc2ccc(Cl)cc2)o1 (centres undefined) | -2.17% (inactive) | 
Cc1cc(-n2c(C)cc(C(=O)CSc3nncn3C(C)C)c2C)no1 | -1.44% (inactive) | 
COC(=O)c1ccc([C@H](NC(=O)c2ccco2)[C@]2(C)C[C@H]2C2CCCCC2)cc1 | -7.21% (inactive) | 
COc1ccc(C(=O)c2ccc(N3CCN(C(=O)c4ccc(F)cc4)CC3)c(F)c2)cc1Br | 4.82% (inactive) | 

SMILES | inhibition | inhibition [1]
O=C1Oc2ccccc2C(=O)/C1=C\N1CCN(c2ccccc2)CC1 | -8.28% (inactive) | 
Cc1ccccc1/C=C1\Oc2ccccc2C1=O | 1.3% (inactive) | 
Cc1cc(C(=O)NNC(=O)c2c(-c3c(Cl)cccc3Cl)noc2C)no1 | 0% (inactive) | 
CCc1ccc(OCC(O)CN2CCN(c3ccc(OC)cc3)CC2)cc1 (centres undefined) | -3.27% (inactive) | 
O=C(c1ccccc1)c1ccc(Oc2ccc(C(=O)O)c(C(=O)O)c2)cc1 | 2.64% (inactive) | -1.5%
CC(C)(C)C(=O)Nc1ccc(C(=O)Nc2cccc(Oc3ccc(C(=O)O)c(C(=O)O)c3)c2)cc1 | 9.79% (inactive) | -1.52%
COc1cc(-c2nc3ccccn3c2/N=C/c2ccc(F)cc2)ccc1O | -1.47% (inactive) | 
O=C(c1ccc2c3c(cccc13)CC2)C1CCCN(Cc2cccnc2)C1 (centres undefined) | -8.53% (inactive) | 
O=C(c1ccc2c3c(cccc13)CC2)C1CCCN(Cc2ccncc2)C1 (centres undefined) | -3.47% (inactive) | 
O=C(NCCO)C(=O)NCC(c1cccs1)S(=O)(=O)c1ccc(F)cc1 (centres undefined) | 0% (inactive) | 
CC(C)C[C@@H](CNC(=O)OC(C)(C)C)NC(=O)c1nc[nH]c1C(=O)N[C@@H](CC(C)C)C(=O)CNC[C@H](CC(C)C)NC(=O)c1nc[nH]c1C(=O)N[C@@H](Cc1c[nH]c2ccccc12)C(=O)OC(C)(C)C | -7.03% (inactive) | 
CC1(C)CC(=O)C=C(C(=O)N2CCCC(C(=O)c3cc(F)ccc3F)C2)O1 (centres undefined) | -6.28% (inactive) | 
CCN(C1CCCCC1)S(=O)(=O)CCNC(=O)c1ccc2c(c1)OCO2 | -2.2% (inactive) | 
Cc1ccn(-c2cc(O)c(-n3ccc(C)n3)cc2O)n1 | -6.11% (inactive) | 
c1ccc2c(-n3cccn3)cccc2c1 | -11.8% (inactive) | 
CCOc1ccccc1C(=O)OCC(=O)Nc1ccc(OC(F)F)cc1 | 0.68% (inactive) | -8.52%
COc1ccc(/C=C2\SC(=S)N(NS(=O)(=O)c3ccc(C)cc3)C2=O)c(OC)c1 | 16.5% (inactive) | 
COc1ccc(OC)c(/C=C2\SC(=S)N(NS(=O)(=O)c3ccccc3)C2=O)c1 | 43.4% (inactive) | 
COc1ccccc1/C=C1\SC(=S)N(N2C(=O)CCCC2=O)C1=O | 0% (inactive) | 
COc1ccccc1/C=C1\SC(=S)N(Nc2nc(C)cc(C)n2)C1=O | 7.21% (inactive) | 
Cc1cc2cc(C#N)c(SCC(=O)Nc3nonc3C)nc2cc1C | 3.66% (inactive) | 
O=C(CSc1nnc2ccccn12)NC(=O)c1cccc([N+](=O)[O-])c1 | -2.72% (inactive) | 
Cc1nc(NN)nc(NCc2ccccc2)n1 | -1.54% (inactive) | 

SMILES | inhibition | inhibition [1]
CC[C@H]1c2[nH]c3ccccc3c2C[C@@H]2C(=O)N(c3ccc(F)cc3)C(=O)N21 | 0% (inactive) | 
Cc1ccc(C(=O)NNC(=O)C2CSC3(C)CCC(=O)N23)cc1 (centres undefined) | 5.19% (inactive) | 
Cc1cc(=O)[nH]c(SCC(=O)Nc2nnc(SCc3ccccc3)s2)n1 | -1.48% (inactive) | 
CC(=O)Nc1c(O)nc(SCC(=O)Nc2nnc(SCc3ccccc3)s2)[nH]c1=O | 3.91% (inactive) | 
COc1cccc(CN2CCNC(=O)C2CC(=O)NCCc2ccccn2)c1 (centres undefined) | -3.12% (inactive) | 
Cc1occc1C(=O)Nc1cnn(CCCC(=O)O)c1 | 0.32% (inactive) | 
O=C(CC(=O)NN=C1CCCCCC1)NCc1cccnc1 | -7.12% (inactive) | 
CCOc1ccc(/C=C2\SC(=S)N(CCC(=O)O)C2=O)cc1 | 10.9% (inactive) | 
CCOc1cc(/C=C2/SC(=S)N(Cc3ccccc3)C2=O)ccc1O | -16.7% (inactive) | 
COc1cc(/C=C2\SC(=S)N(CC(=O)O)C2=O)ccc1OC(=O)c1ccco1 | -6.52% (inactive) | 
COc1cc(/C=C2/SC(=S)N(CC(=O)O)C2=O)ccc1OC(=O)c1ccco1 | -8.15% (inactive) | 
CCn1c(O)c(/C=C2\C=NN=C2c2ccccc2)sc1=S | 1.56% (inactive) | 
Cc1ccc(C2=NN(C(=O)CCC(=O)O)C(c3ccc4c(c3)OCO4)C2)cc1 (centres undefined) | -1.55% (inactive) | 
COc1ccc(CNC(=O)CN(Cc2ccccc2F)C(=O)c2csnn2)cc1 | -7.27% (inactive) | 
CCc1cccc2c1NC(=O)C21N2CCCC2C(C(=O)c2ccc3ccccc3c2)C12C(=O)Nc1ccccc12 (centres undefined) | -10.4% (inactive) | 
Cc1c(Cl)cccc1NC(=O)CC1Sc2ccccc2NC1=O (centres undefined) | -2.59% (inactive) | 
O=C(O)c1ccc(C(=O)C(=O)c2ccccc2)cc1 | -3.83% (inactive) | 
CCN(CC)c1ccc(C(=O)O)cc1 | -2.67% (inactive) | 
O=C(Oc1ccc(/C=N/NC(=O)c2ccccn2)cc1)c1cccc(F)c1 | 0.65% (inactive) | 
O=S(=O)(c1ccccc1)c1nc(-c2ccc(F)cc2)oc1NCC1CCCO1 (centres undefined) | -1.48% (inactive) | 
CC(C)NC(=O)C(=O)Nc1ccc2c(c1)N(S(=O)(=O)c1cccs1)CCC2 | 2.2% (inactive) | 
CCn1c(-c2ccco2)nc2ccccc21 | -5.14% (inactive) | 
c1coc(Cn2c(-c3ccco3)nc3ccccc32)c1 | -8.81% (inactive) | 

SMILES | inhibition | inhibition [1]
O=C(CCc1nc(-c2ccc(Cl)cc2)no1)NCc1ccccc1CN1CCOCC1 | 1.12% (inactive) | 
O=C(C=Cc1cccc(Cl)c1)c1ccccc1 | -41.2% (inactive) | 
CN(C)c1ccc(/C=C(\C#N)C(=O)c2ccccc2)cc1 | -80.6% (inactive) | 
CNC(=S)N(CCN(C)C)Cc1cc2cc3c(cc2[nH]c1=O)OCO3 | -3.53% (inactive) | 
Cn1c(=O)cc(N)n(-c2ccccc2)c1=O | 1.3% (inactive) | 
O=C1c2ccccc2COc2ccc(O)cc21 | 4% (inactive) | 
Cc1ccnc(N2CCC(C(=O)Nc3ccc4c(c3)CCC4)CC2)n1 | -1.37% (inactive) | -2.12%
CCc1nnc(NC(=O)CSc2nc(-c3ccc(OC)cc3)ns2)s1 | -9.71% (inactive) | 
CCN(CC)c1ccc(C(=O)c2ccccc2C(=O)O)c(O)c1 | 8.17% (inactive) | 6.25%
CN(C)c1ccc(C(=O)c2ccccc2C(=O)O)c(O)c1 | -0.81% (inactive) | 
Cc1nc(N)nc(N(C)c2ccccc2)c1Br | 3.09% (inactive) | 
O=C(COC(=O)C1CCN(S(=O)(=O)c2cccc3cccnc23)CC1)c1ccc([N+](=O)[O-])cc1 | -7.6% (inactive) | 
O=S(=O)(Cc1ccccc1)N1CCN(Cc2ccc(F)cc2Cl)CC1 | -4.55% (inactive) | 
COc1ccc(C(C[N+](=O)[O-])c2c(C)[nH]n(-c3ccccc3)c2=O)cc1 (centres undefined) | -13.7% (inactive) | 
COc1ccc(N=C(c2ccccc2)c2c(C)[nH]n(-c3ccccc3)c2=O)c(OC)c1 | -10.3% (inactive) | 
COc1ccc(C(c2c(C)n(C)n(-c3ccccc3)c2=O)c2c(C)n(C)n(-c3ccccc3)c2=O)cc1OC | -2.72% (inactive) | 
COc1cc(C(c2c(C)[nH][nH]c2=O)c2c(C)[nH][nH]c2=O)cc(OC)c1OC | 1.7% (inactive) | 
Nc1nccc(/C=C/c2c(Cl)cccc2Cl)n1 | -5.43% (inactive) | 
Cn1c(=O)c2c(SCc3ccccc3)nc(C3CC3)nc2n(C)c1=O | -11.1% (inactive) | 
CC(C)(C)OC(=O)C[C@H]1C/C=C\C[C@@H](CC(=O)N(CCO)Cc2ccccc2)C(=O)N[C@@H](Cc2ccccc2)COC1=O | 1.65% (inactive) | 
